# MITF act = increases MITF-driven TRPM1 promoter luciferase signal | activation, % at 12.5 µM | SK-MEL-5 TRPM1-promoter luciferase, 24 h; % of positive control, neutral wells = 0 | 0.75% of 300,000 active | AID 588334;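 active = mean activation of at least 80% with every replicate also reaching 80%; inconclusive = mean reaches 80% but some replicate falls short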
# Wnt act = activates Wnt/beta-catenin signaling in a reporter cell assay; 1.2% of 300,000 active; activator, plate reader; activation, % at 9.35 µM; in the data active = activation above about 30%, passing the limit was not always enough; inconclusive = no clear call, values can overlap the other calls
# NSD2 inh = NSD2 (human) methyltransferase inhibition; O96028; AID 743445; 0.54% of 310,000 active; inhibition, % at 12.5 µM; NSD2 peptide methylation, AlphaScreen, 120 min
# Target sequence (O96028 whole entry, looked up): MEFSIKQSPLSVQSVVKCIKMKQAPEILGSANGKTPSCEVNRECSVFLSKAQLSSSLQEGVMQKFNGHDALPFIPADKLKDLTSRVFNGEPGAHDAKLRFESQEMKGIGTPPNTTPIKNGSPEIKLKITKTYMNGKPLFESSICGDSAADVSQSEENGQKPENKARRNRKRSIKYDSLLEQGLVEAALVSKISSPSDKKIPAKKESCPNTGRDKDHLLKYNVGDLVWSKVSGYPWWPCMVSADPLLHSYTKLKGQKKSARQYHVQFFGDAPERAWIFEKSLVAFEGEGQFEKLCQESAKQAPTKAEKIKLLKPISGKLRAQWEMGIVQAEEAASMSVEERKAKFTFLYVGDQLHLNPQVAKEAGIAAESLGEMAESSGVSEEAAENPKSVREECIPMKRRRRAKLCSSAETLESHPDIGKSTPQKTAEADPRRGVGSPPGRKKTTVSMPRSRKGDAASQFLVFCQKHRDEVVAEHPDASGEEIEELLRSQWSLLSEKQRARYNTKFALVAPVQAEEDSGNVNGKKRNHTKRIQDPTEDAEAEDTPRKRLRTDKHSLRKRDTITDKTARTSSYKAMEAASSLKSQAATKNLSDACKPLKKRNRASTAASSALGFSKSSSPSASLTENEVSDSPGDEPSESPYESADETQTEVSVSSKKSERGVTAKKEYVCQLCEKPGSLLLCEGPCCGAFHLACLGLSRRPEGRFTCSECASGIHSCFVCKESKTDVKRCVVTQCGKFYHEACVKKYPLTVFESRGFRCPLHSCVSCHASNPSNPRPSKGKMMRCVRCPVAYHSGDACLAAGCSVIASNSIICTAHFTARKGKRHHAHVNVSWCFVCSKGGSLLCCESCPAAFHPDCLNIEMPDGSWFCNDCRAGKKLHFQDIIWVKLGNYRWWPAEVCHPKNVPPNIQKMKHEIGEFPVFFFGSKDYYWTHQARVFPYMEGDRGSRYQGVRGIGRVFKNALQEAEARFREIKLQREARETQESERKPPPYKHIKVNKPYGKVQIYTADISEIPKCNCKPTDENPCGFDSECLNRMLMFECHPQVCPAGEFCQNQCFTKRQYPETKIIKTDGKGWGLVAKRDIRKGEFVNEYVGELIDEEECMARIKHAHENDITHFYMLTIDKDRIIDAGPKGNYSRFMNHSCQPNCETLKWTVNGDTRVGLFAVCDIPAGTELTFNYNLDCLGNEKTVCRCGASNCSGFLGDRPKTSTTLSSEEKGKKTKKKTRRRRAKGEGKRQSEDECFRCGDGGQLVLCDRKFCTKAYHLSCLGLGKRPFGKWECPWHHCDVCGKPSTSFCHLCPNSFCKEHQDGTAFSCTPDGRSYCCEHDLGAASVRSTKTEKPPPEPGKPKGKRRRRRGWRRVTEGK
# DYRK1A inh = inhibitors of rat Dyrk1A kinase; Q63470; ADP-Glo luminescence, NFATc1 peptide; inhibition, % at 12.5 µM; 0.43% of 310,000 active
# GSIS activator = primary screen for activators of insulin secretion dependent on glucose, INS-1E cells, GLuc reporter luminescence. INS-1E GLuc reporter insulin secretion, 2-3 h. activation, % at 16.6 µM. 0.61% of 370,000 active;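 active = lowest replicate activation of at least 40%, so every replicate reaches that level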
# miR122 inh = miR-122 inhibition in Huh7 cells | AID 602342 | 0.3% of 340,000 active | Huh7 miR-122 Renilla luciferase sensor, 48 h; neutral wells = 0, positive control = 100 | activation (reporter increase), % at 12.5 µM;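 active = mean replicate activation score at least 90 and every replicate individually at or above 90; inconclusive = only one of the two criteria met; inactive = neither criterion met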;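 note: higher luciferase means less miR-122 activity so hits act as miR-122 inhibitors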
# A number is an active result; i = inactive; ? = inconclusive; nt = no result shown. Compounds with a hit are over-represented: about 2.4% of the library has one in this group of screens. Cut-off read from the data, not from the text of the source, unless noted: active = inhibition above about 50%; inactive = the rest.
SMILES,MITF act,Wnt act,NSD2 inh,DYRK1A inh,GSIS activator,miR122 inh
Cc1[nH]n(-c2ccccc2)c(=O)c1C(c1ccccc1C(=O)O)c1c(C)[nH]n(-c2ccccc2)c1=O,i,i,i,i,i,nt
CC(=O)c1cccc(NS(=O)(=O)c2ccc3c(c2)oc(=O)n3C)c1,nt,nt,i,i,nt,207.9
C[C@@H]1CN([C@@H](C)CO)C(=O)c2cccc(NC(=O)C3CCOCC3)c2O[C@H]1CN(C)S(=O)(=O)c1cn(C)cn1,nt,nt,nt,nt,i,i
CC(C)NC(=O)N(C)C[C@@H]1Oc2c(NC(=O)Nc3ccc(F)cc3)cccc2C(=O)N([C@H](C)CO)C[C@@H]1C,nt,nt,nt,nt,i,i
CCc1ccc(NC(=O)c2cnn3ccccc23)cc1,i,i,nt,i,nt,i
CCn1c(O)c(/C=N/N=C/c2ccc(OC)cc2)c2cc(C3=NNC(=O)CC3)ccc21,i,i,i,i,65,i
CC(C)(C)N1C(=O)c2ccc(C(=O)Nc3nccs3)cc2C1=O,140,nt,i,i,nt,i
Cc1cccc(C)c1NC(=S)NC(C)CCc1ccccc1 (stereo not drawn),i,i,i,i,i,100.4
Cc1ccc(C(=O)NCCC(=O)N2CCOCC2)cc1,i,37.0,i,i,i,nt
CC(=O)CSc1nnc(-c2ccc3c(c2)OCO3)o1,nt,i,nt,i,nt,i
COc1ccc(/C=N/NC(=O)c2ccncc2)cc1OC,i,i,i,i,i,nt
Cc1cc(C)cc(NC(=O)C2CCN(S(C)(=O)=O)CC2)c1,i,i,i,i,nt,i
Cc1ccc(-n2nnc(-c3ccnc4ccccc34)n2)cc1,93.6,40.3,nt,i,i,i
COc1ccc2c3c(n(C)c2c1)[C@@H](CO)N(Cc1ccc2c(c1)OCO2)CC31CCN(C)CC1,nt,nt,nt,nt,i,nt
NC(=O)c1ncn([C@@H]2O[C@H](C(=O)N[C@H](Cc3ccccc3)C(=O)O)[C@@H](O)[C@H]2O)n1,nt,i,nt,nt,44,nt
CN1CCN(C(=O)C[C@@H]2C[C@H]3c4cc(NC(=O)c5ccc6c(c5)OCO6)ccc4O[C@H]3[C@H](CO)O2)CC1,nt,nt,nt,nt,i,i
N#C[C@H]1[C@H](c2ccc(-c3cccc(F)c3)cc2)[C@H](CO)N1C(=O)NC1CCCC1,nt,nt,nt,nt,i,nt
O=c1c2sccc2n(Cc2cccc(F)c2)c(=O)n1-c1ccc(F)cc1,i,nt,i,i,46,nt
COc1ccccc1-c1cnc2c(c1)C(=O)N([C@@H](C)CO)C[C@@H](C)[C@H](CN(C)CC1CCOCC1)O2,nt,nt,nt,nt,i,i
O=C(CC1CC1)Nc1ccc2c(c1)[C@@H]1C[C@@H](CC(=O)N3CCOCC3)O[C@@H](CO)[C@@H]1O2,nt,nt,nt,nt,i,i
O=C(N/N=C/c1ccccc1O)c1cccc(C(F)(F)F)c1,i,nt,i,i,i,i
C[C@@H]1CCCCO[C@@H](CN(C)C(=O)NC2CCCCC2)[C@@H](C)CN([C@@H](C)CO)C(=O)c2cc(NS(=O)(=O)c3cccs3)ccc2O1,nt,nt,nt,nt,i,i
N#Cc1cccc(NC(=O)COC(=O)Cn2nc(-c3ccccc3)oc2=O)c1,i,38,i,nt,nt,nt
Cc1ccccc1/C(N)=N/OC(=O)/C=C/c1ccccc1,i,77,i,i,nt,i
C[C@@H]1CN([C@@H](C)CO)C(=O)c2cccc(NS(=O)(=O)c3ccc(F)cc3)c2O[C@H]1CN(C)C(=O)Nc1ccccc1,nt,nt,nt,nt,nt,i
SMILES,MITF act,Wnt act,NSD2 inh,DYRK1A inh,GSIS activator,miR122 inh
NCC[C@H]1CC[C@@H](NC(=O)C2CCCC2)[C@@H](CO)O1,nt,nt,nt,nt,i,i
O=C(c1cc2cc(Br)ccc2[nH]1)N1CCc2ccccc21,i,i,i,i,i,i
C[C@@H]1CN([C@@H](C)CO)C(=O)c2cc(NC(=O)Cc3ccccc3)ccc2O[C@@H]1CN(C)Cc1ccncc1,nt,nt,nt,nt,i,i
CO[C@H]1CN(C)C(=O)c2ccc(NS(C)(=O)=O)cc2OC[C@H](C)N(Cc2ccccc2)C[C@H]1C,nt,nt,nt,nt,i,nt
CCN1CCN(Cc2c3ccccc3cc3ccccc23)CC1,i,49,nt,i,i,i
Cc1ccc(C(=O)/C=C/Nc2ccc([N+](=O)[O-])cc2Br)cc1,86.9,i,i,i,nt,i
O=C(COc1cccnc1[N+](=O)[O-])Nc1ccc2c(c1)CCC2,i,i,i,i,i,i
Cc1ccccc1CN(C)C[C@H]1OCc2cn(nn2)CCCC(=O)N([C@@H](C)CO)C[C@@H]1C,nt,nt,nt,nt,i,i
Fc1ccccc1COc1ccc(/C=N/n2cnnc2)cc1,nt,36.8,i,i,nt,i
Cc1cc(C)n(-c2nc(SCC(=O)O)c3c4c(sc3n2)COC(C)(C)C4)n1,i,i,i,i,43.4,nt
CC1=C(C(=O)OCc2ccc3c(c2)OCO3)C(c2ccc(Cl)cc2)NC(=O)N1 (stereo not drawn),i,i,i,i,i,nt
CCCN1[C@H](C(=O)N2CCOCC2)[C@@H](CO)[C@@H]2Cn3c(ccc(-c4ccncc4)c3=O)[C@@H]21,nt,nt,nt,nt,i,i
CC(C)CNC(=O)CSc1nc2nn(-c3ccccc3)c(=O)c-2c2n1CCCCC2,i,40,i,nt,i,nt
CCN(CC)c1ccc(NC(=O)CCCOc2cccc(C)c2)cc1,i,i,i,i,i,i
CCOC(=O)Nc1sc2c(c1C#N)CCCC2,91,nt,i,i,i,nt
CC(C)c1ccc(/C=N/N2CCCCC2)cc1,97.8,45.4,i,i,i,nt
COc1ccccc1C1=NOC(COC(=O)c2ccc([N+](=O)[O-])cc2)C1 (stereo not drawn),nt,41.0,i,nt,i,i
C/C=C/c1ccc([C@@H]2[C@H](CO)N(CC3CCCC3)C23CN(C(=O)COC)C3)cc1,nt,nt,nt,nt,i,nt
CCN(CC)C(=O)c1nc(-c2cccc3ccccc23)no1,nt,75.0,i,nt,nt,i
Cc1ccc(/C=C/C(=O)Nc2nc3ccccc3[nH]2)cc1,106.5,i,i,i,i,nt
Fc1ccccc1Cn1nnc(-c2ccc3c(c2)OCO3)n1,i,71,i,i,nt,i
CC(=NC1CC1)C1=C(O)c2ccccc2C1=O,97.7,i,i,nt,nt,i
CC(C)Cc1cc(C(=O)Nc2ccc(Br)cc2)no1,111,37,i,i,i,i
CC(=O)c1cccc(OCc2cc(C(=O)N(C)Cc3cnccn3)no2)c1,95.8,i,i,i,i,i
N#Cc1c(-c2ccco2)cc(C2CC2)nc1N,i,nt,i,i,71,nt
SMILES,MITF act,Wnt act,NSD2 inh,DYRK1A inh,GSIS activator,miR122 inh
C[C@@H]1CCCCO[C@@H](CN(C)C(=O)NC2CCCCC2)[C@H](C)CN([C@@H](C)CO)C(=O)c2cc(NS(=O)(=O)c3cn(C)cn3)ccc2O1,nt,nt,nt,nt,i,i
CC(=O)N1CCN(C(=O)c2ccc3oc(CCCc4ccccc4)nc3c2)CC1,i,i,i,i,i,i
Cc1ccc(NC(=O)CCN2CCN(C/C=C/c3ccccc3)CC2)cc1,i,nt,i,i,nt,i
COc1ccc(C(=O)COC(=O)c2cccs2)cc1,i,53.9,i,nt,i,i
CO[C@@H]1CN(C)C(=O)c2ccc(NC(=O)c3ccccn3)cc2OC[C@@H](C)N(Cc2ccccn2)C[C@H]1C,nt,nt,nt,nt,nt,i
CC(C)c1ccc(/C=C/C(=O)CCC(=O)O)cc1,i,i,i,i,i,213.3
O=C(O)C1C2CCCCC2=C2CCCCC2C1C(=O)O (stereo not drawn),i,90.4,i,i,nt,i
CCOC(=O)N1CCC(NC(=O)CS(=O)Cc2nc(-c3ccc(CC)cc3)oc2C)CC1 (stereo not drawn),nt,nt,i,nt,nt,nt
